Records with an inconclusive call do not appear. Where a call stands in place of a potency, no number is given. The source made the active and inactive calls. Unless noted, calls come from the whole dose curve.
Columns and labels:
[1] = qHTS for Inhibitors of the Functional Ribonucleoprotein Complex (vRNP) of Lassa (LASV) Arenavirus: LASV Primary Screen - GLuc reporter signal (AID 1347082; calls by dose curve; tested in HEK293 reporter line; note: nearly all actives have a fitted effect of over 60% in size; note: potency is the fitted concentration of half-maximal effect)
[2] = qHTS for Inhibitors of the Functional Ribonucleoprotein Complex (vRNP) of Lassa (LASV) Arenavirus: Viability assay - alamar blue signal for LASV Primary Screen (AID 1347083; calls by dose curve; tested in HEK293 reporter line; note: nearly all actives have a fitted effect of over 80% in size; note: potency is the fitted concentration of half-maximal effect)
[3] = biological target: Nucleoprotein (Lymphocytic choriomeningitis virus (strain Armstrong)) (UniProt P09992); experiment: qHTS for Inhibitors of the Functional Ribonucleoprotein Complex (vRNP) of Lymphocytic Choriomeningitis Arenaviruses (LCMV): LCMV Primary Screen - GLuc reporter signal (AID 1347086); note: nearly all actives have a fitted effect of over 70% in size; note: potency is the fitted concentration of half-maximal effect
[4] = Cytotoxicity counterscreen for inhibitors of SARS-CoV-2 cell entry (AID 1645845); note: nearly all actives have a fitted effect of over 50% in size
In short: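 After a 15 min room-temperature ATPLite 1step step, luminescence reflected ATP remaining in HEK293-ACE2 cells exposed to compound for 1 h plus 48 h at 37 C, with percent activity set by cell and no-cell controls.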

[5] = Primary qHTS for Huh7 cytotoxicity: counterscreen for inhibitors of MERS-S pseudotyped particle cell entry (AID 1479147); conditions: outcome: dose series up to 57.1 µM unless noted
[6] = Primary qHTS for inhibitors of MERS-S pseudo-typed particle cell entry (AID 1479149); note: nearly all actives have a fitted effect of over 60% in size
[7] = Primary qHTS for Vero E6 cytotoxicity: counterscreen for inhibitors of SARS-S pseudo-typed particle cell entry (AID 1479150); conditions: outcome: dose series up to 57.1 µM unless noted
[8] = Primary qHTS to identify inhibitors of SARS-CoV-2 cell entry (AID 1645846); conditions: activity change, negative = inhibition: at 57.1 µM (top of the series) unless noted; note: nearly all actives have a fitted effect of over 45% in size
In short: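 Using luciferase-reporting pseudoviruses carrying Wuhan-Hu-1 spike, the screen tracks entry into stably ACE2-expressing cells over 48 hr. Activity is expressed relative to spike particles versus particles lacking any fusion protein.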

[9] = Primary qHTS for inhibitors of SARS-S pseudo-typed particle cell entry (AID 1479145); note: nearly all actives have a fitted effect of over 45% in size
[10] = biological target: Alpha-galactosidase (Coffea arabica) (UniProt Q42656); experiment: Counterscreen for Glucocerebrosidase Inhibitors: qHTS Assay for Coffee Bean alpha-Galactosidase at pH 4.5 (AID 957; active = well fitted curve in the direction sought with a large enough effect; an effect the other way counts as inactive or inconclusive)
In short: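 Enzyme is added first (2 nM final), then compounds titrated from 0.7 nM to 77 uM, then 80 uM 4-methylumbelliferyl alpha-D-galactopyranoside; after 20 min at room temperature a pH 10 NaOH/glycine stop precedes fluorescence reading at 365/440 nm.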

[11] = biological target: Alpha-galactosidase (Coffea arabica) (UniProt Q42656); experiment: Counterscreen for Glucocerebrosidase Inhibitors: qHTS Assay for Coffee Bean alpha-Galactosidase at pH 5.9 (AID 998; active = well fitted curve in the direction sought with a large enough effect; an effect the other way counts as inactive or inconclusive)
In short: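 In 50 mM citric acid pH 5.9 with 0.005% Tween-20, coffee bean enzyme hydrolyses 80 uM 4-MU alpha-D-galactopyranoside over 20 min at RT. Activity is normalized to controls; AC50 comes from Hill-modelled concentration-response data.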

[12] = qHTS for Inhibitors of the Functional Ribonucleoprotein Complex (vRNP) of Lymphocytic Choriomeningitis Arenaviruses (LCMV): Viability assay - alamar blue signal for LCMV Primary Screen (AID 1347085; calls by dose curve; tested in HEK293 reporter line; note: nearly all actives have a fitted effect of over 80% in size)
[13] = Inducers of the Endoplasmic Reticulum Stress Response (ERSR) in human glioma: Validation (AID 504836; active = well fitted curve in the direction sought with a large enough effect; an effect the other way counts as inactive or inconclusive)
In short: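 Stably transfected U87-MG human glioma cells carrying a GRP78-based luminescent sensor were seeded at 1000 cells/well, pin-dosed with compounds and incubated 16 h. Luciferase reagent was then added, and end-point luminescence was read after 10 min at room temperature.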

[14] = biological target: Cytochrome P450 1A2 (Homo sapiens) (UniProt P05177); experiment: p450-cyp1a2 (AID 410); note: potency is the fitted concentration of half-maximal effect
In short: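 O-Demethylation of luciferin 6' methyl ether by human CYP1A2 is monitored as luciferase luminescence. Substrate sits at Km (100uM); enzyme is 20nM. Values are scaled to 57 uM furafylline as maximal inhibition.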

[15] = biological target: Glucocorticoid receptor (Homo sapiens) (UniProt P04150); experiment: GR-GFP Redistribution (AID 450;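 active = compounds whose dose series gives a full or clear partial fitted curve of increased nuclear translocation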; note: potency is the fitted concentration of half-maximal effect); conditions: U2OS GR-GFP nuclear translocation, laser cytometry, 2 h
[16] = biological target: Glucocorticoid receptor (Homo sapiens) (UniProt P04150); experiment: GR-EFC Redistribution (AID 451); conditions: CHO-K1 GR-EFC translocation, beta-gal luminescence, 2 h; note: potency is the fitted concentration of half-maximal effect
In short: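 CHO-K1 cells stably expressing nuclear-localized β-gal enzyme acceptor and GR fused C-terminally to the enzyme donor fragment; ligand-driven nuclear translocation restores β-gal by complementation. Compounds titrated up to 46 uM final, 2 h at 37 °C; luminescence read.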

[17] = biological target: Mitogen-activated protein kinase 10 (Mus musculus) (UniProt Q61831); experiment: JNK3 AlphaScreen Assay (AID 530; active = well fitted curve in either direction with a large enough effect, not every such curve was filed as active;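 note: kinase came from lysate of stimulated human HepG2 cells; signal reports phosphorylation of biotinylated GST-cJun 1-79 at Ser73 with 10 µM ATP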)
In short: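 Phosphorylation of biotinylated GST-cJun(1-79) at Ser73 is measured by AlphaScreen proximity luminescence. Enzyme is JNK3 in HepG2 lysates activated with interleukin-1beta and tumor necrosis factor alpha; ATP is 10 uM final.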

[18] = biological target: 3',5'-cyclic-AMP phosphodiesterase 4B (Homo sapiens) (UniProt Q07343); experiment: qHTS Assay for Inhibitors of PDE-IV (AID 607; active = well fitted activation curve with a large enough effect in the main read-out, with a control signal flat, not every such curve was filed as active)
In short: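 Live HEK293 cells with a modified cyclic nucleotide-gated (CNG) channel report intracellular cAMP via membrane-potential dye fluorescence (ex 535/em 590 nm). Endogenous PDE-IV was targeted. Compounds were tested at up to 22.9 uM final; RO 20-1724 100 uM served as control.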

[19] = biological target: Cytochrome P450 2C9 (Homo sapiens) (UniProt P11712); experiment: qHTS Assay for Inhibitors and Substrates of Cytochrome P450 2C9 (AID 883; active = well fitted curve in the direction sought with a large enough effect; an effect the other way counts as inactive or inconclusive; note: nearly all actives have a fitted effect of over 60% in size)
In short: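 CYP2C9 deoxyluciferin hydroxylation, 37C, 60 min with NADPH regeneration; 10nM enzyme, 100uM Luciferin-H (KM). Glo detection reagent stopped reaction; luminescence normalized to sulphaphenazole (57uM) full inhibition.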

[20] = biological target: Cytochrome P450 3A4 (Homo sapiens) (UniProt P08684); experiment: qHTS Assay for Activators of Cytochrome P450 3A4 (AID 885; active = well fitted curve in the direction sought with a large enough effect; an effect the other way counts as inactive or inconclusive; note: nearly all actives have a fitted effect of over 65% in size)
In short: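 Using 20nM recombinant human CYP3A4 in potassium phosphate (200mM), substrate Luciferin-PPXE at 25uM, luminescent luciferin detection followed a 60-min RT NADPH reaction; data scaled to 57 uM ketoconazole.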

[21] = biological target: Cytochrome P450 2D6 (Homo sapiens) (UniProt P10635); experiment: qHTS Assay for Inhibitors and Substrates of Cytochrome P450 2D6 (AID 891; active = well fitted curve in the direction sought with a large enough effect; an effect the other way counts as inactive or inconclusive;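 note: luciferin methyl ether substrate demethylated by CYP2D6 with NADPH regeneration; nearly all actives have a fitted effect of over 60% in size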)
In short: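 Luminescent read-out of luciferin formed by 5 nM human CYP2D6 demethylating 30 uM Luciferin-ME EGE (Km level) over 60 min at room temperature after NADPH regeneration addition. Data normalized to full inhibition by 1.43 uM quinidine.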

[22] = biological target: Cytochrome P450 2C19 (Homo sapiens) (UniProt P33261); experiment: qHTS Assay for Inhibitors and Substrates of Cytochrome P450 2C19 (AID 899; active = well fitted curve in the direction sought with a large enough effect; an effect the other way counts as inactive or inconclusive; note: nearly all actives have a fitted effect of over 60% in size)
In short: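 In 50mM KPO4, the reaction held 5nM enzyme and KM-level (10uM) Luciferin-H EGE; it ran 60 min at 37C after NADPH regeneration and a 10 min compound preincubation. Luminescence values were scaled to 57uM ketoconazole as complete inhibition.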

[23] = Confirmation and Secondary Assay for Modulators of Hemoglobin Beta Chain Splicing at IVS2 654 locus (AID 910; active = well fitted curve in the direction sought with a large enough effect; an effect the other way counts as inactive or inconclusive;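 note: per-well total GFP intensity by laser scanning cytometry after 2-day treatment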)
In short: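 HeLa cells stably carrying EGFP interrupted by mutant beta-globin IVS2-654 intron (CMV-driven) were treated with compound for 2 days at 37C; corrected splicing was scored as total peak GFP intensity per well (488 nm excitation, 500-520 nm emission).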

[24] = Confirmation and Secondary Assay for Modulators of Hemoglobin Beta Chain Splicing at IVS2 705 locus (AID 930; active = well fitted curve in the direction sought with a large enough effect; an effect the other way counts as inactive or inconclusive;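 note: HeLa cells stably expressing the EGFP-705 splicing reporter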)
In short: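 HeLa cells stably carrying EGFP interrupted by mutant beta-globin IVS2-705 intron (CMV-driven) were seeded at 500 cells/well, treated next day with compound for 2 days at 37C; corrected splicing restores EGFP, read as total peak GFP intensity per well.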

[25] = biological target: DNA dC->dU-editing enzyme APOBEC-3G (Homo sapiens) (UniProt Q9HC16); experiment: qHTS for inhibitors of Vif-A3G interactions: Validation (AID 588379; active = well fitted curve in the direction sought with a large enough effect; an effect the other way counts as inactive or inconclusive)
In short: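 Yellow fluorescence (Ex 488, Em 500-530) of Vif-coexpressing HeLa A3G-eYFP cells, scanned by Acumen cytometer, reports blocked A3G degradation. Cells plated at 700/well overnight at 37 deg C before compound addition, then a further overnight compound incubation at 37 deg C.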

[26] = test system: Zika virus NS2B-NS3 protease; experiment: Primary screen GU AMC qHTS for Zika virus inhibitors (AID 1347154; active = well fitted curve in the direction sought with a large enough effect; an effect the other way counts as inactive or inconclusive; note: nearly all actives have a fitted effect of over 70% in size)
In short: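 Unlinked Zika NS2B hydrophilic domain/NS3 protease domain noncovalent complex (25 nM final) in 10 mM Tris-HCl pH 8.0, 0.01% Tween 20, with AMC peptide substrate. Fluorescence (ex 340, em 450 nm) change over 15 min, room temperature; percent inhibition fitted to 4-parameter Hill equation.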

[27] = Primary qHTS for small molecule stabilizers of the endoplasmic reticulum resident proteome: Secreted ER Calcium Modulated Protein (SERCaMP) assay (AID 1508630; active = well fitted curve in the direction sought with a large enough effect; an effect the other way counts as inactive or inconclusive)
In short: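 The SH-SY5Y reporter protocol was run at 3 concentrations up to 38.3 uM (primary) or 11 concentrations (follow-up): 16 h compound, 100 nM thapsigargin for 4 h, then extracellular luciferase luminescence.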

Chain of Alpha-galactosidase (Coffea arabica) (Q42656 whole entry, looked up): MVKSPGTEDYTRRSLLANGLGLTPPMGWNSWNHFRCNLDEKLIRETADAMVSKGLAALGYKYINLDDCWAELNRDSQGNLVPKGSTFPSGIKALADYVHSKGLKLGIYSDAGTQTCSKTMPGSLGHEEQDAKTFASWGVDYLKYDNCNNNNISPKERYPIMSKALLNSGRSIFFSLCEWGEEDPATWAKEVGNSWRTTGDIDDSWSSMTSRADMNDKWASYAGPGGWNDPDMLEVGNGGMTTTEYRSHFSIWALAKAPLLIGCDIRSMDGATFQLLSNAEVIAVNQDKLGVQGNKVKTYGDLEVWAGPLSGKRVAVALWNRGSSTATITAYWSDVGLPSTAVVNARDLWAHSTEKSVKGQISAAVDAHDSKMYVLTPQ
Chain of Nucleoprotein (Lymphocytic choriomeningitis virus (strain Armstrong)) (P09992 whole entry, looked up): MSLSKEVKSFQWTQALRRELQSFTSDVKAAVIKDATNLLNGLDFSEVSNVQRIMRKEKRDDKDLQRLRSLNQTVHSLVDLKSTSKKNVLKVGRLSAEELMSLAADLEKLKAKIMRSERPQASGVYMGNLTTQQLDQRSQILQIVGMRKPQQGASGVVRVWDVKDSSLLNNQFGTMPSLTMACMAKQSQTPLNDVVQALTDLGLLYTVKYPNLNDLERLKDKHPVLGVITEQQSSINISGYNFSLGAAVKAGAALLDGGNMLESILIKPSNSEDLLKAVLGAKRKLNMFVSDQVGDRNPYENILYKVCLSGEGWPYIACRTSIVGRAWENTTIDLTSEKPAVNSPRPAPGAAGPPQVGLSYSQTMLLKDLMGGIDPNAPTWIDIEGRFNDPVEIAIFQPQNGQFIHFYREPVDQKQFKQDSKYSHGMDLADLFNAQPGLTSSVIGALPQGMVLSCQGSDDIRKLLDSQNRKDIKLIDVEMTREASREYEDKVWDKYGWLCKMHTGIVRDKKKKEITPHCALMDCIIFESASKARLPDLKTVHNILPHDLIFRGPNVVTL
Chain of Glucocorticoid receptor (Homo sapiens) (P04150 whole entry, looked up, the tested form may be a part): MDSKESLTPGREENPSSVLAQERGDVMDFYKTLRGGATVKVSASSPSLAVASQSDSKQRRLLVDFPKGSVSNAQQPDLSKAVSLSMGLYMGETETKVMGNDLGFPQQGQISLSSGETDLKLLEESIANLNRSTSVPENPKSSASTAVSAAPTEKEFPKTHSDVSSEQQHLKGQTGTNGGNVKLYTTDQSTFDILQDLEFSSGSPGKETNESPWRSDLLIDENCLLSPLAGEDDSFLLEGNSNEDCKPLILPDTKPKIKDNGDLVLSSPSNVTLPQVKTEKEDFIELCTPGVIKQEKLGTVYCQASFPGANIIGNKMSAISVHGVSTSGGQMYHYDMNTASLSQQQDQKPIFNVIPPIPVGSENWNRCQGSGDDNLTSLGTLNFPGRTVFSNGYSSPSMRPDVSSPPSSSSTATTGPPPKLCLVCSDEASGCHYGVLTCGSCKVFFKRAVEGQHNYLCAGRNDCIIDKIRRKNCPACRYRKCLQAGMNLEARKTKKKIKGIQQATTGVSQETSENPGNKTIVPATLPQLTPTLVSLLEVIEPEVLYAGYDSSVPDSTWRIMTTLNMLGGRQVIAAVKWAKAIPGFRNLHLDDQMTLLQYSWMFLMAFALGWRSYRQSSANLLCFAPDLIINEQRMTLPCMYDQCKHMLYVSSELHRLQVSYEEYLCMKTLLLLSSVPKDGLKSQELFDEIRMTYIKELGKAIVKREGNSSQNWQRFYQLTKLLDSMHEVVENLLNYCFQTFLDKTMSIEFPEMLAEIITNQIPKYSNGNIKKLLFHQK
Chain of Cytochrome P450 3A4 (Homo sapiens) (P08684 whole entry, looked up): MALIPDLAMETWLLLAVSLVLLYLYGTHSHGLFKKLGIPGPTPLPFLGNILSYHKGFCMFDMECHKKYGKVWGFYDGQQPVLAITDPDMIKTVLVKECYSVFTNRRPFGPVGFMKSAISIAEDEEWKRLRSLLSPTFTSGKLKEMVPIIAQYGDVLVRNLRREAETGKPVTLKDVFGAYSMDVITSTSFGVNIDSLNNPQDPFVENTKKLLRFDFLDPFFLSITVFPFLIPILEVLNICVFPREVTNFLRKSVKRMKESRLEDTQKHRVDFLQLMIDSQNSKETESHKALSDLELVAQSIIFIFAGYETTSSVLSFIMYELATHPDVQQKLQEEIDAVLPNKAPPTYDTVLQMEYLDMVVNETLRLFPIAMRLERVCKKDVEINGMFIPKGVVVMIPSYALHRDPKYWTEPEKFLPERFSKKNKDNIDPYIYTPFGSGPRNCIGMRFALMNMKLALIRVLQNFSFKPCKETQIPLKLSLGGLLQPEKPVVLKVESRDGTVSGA
Chain of DNA dC->dU-editing enzyme APOBEC-3G (Homo sapiens) (Q9HC16 whole entry, looked up): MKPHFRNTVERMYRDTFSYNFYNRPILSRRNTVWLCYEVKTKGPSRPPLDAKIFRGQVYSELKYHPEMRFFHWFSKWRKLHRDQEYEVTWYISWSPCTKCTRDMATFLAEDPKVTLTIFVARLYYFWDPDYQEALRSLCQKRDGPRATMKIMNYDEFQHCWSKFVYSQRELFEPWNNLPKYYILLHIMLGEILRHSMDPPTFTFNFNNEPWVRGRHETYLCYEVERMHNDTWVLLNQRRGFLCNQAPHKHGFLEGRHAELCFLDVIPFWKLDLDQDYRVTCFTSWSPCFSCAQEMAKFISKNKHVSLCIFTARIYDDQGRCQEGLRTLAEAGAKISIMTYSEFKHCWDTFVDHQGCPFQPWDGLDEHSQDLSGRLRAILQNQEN
Chain of Cytochrome P450 1A2 (Homo sapiens) (P05177 whole entry, looked up): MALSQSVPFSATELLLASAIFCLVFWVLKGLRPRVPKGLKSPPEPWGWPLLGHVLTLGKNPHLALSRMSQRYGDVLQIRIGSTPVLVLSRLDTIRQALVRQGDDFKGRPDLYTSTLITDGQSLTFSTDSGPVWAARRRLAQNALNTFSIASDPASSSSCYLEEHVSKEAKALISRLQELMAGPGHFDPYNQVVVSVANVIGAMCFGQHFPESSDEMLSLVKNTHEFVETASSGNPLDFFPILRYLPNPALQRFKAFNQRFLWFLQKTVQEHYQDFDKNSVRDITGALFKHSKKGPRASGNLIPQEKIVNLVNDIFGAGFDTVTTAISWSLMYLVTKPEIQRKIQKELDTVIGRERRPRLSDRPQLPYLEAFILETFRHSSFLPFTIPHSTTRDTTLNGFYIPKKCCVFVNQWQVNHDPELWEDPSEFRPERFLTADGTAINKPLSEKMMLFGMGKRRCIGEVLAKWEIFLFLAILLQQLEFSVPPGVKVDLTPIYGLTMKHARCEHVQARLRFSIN
Chain of Cytochrome P450 2D6 (Homo sapiens) (P10635 whole entry, looked up): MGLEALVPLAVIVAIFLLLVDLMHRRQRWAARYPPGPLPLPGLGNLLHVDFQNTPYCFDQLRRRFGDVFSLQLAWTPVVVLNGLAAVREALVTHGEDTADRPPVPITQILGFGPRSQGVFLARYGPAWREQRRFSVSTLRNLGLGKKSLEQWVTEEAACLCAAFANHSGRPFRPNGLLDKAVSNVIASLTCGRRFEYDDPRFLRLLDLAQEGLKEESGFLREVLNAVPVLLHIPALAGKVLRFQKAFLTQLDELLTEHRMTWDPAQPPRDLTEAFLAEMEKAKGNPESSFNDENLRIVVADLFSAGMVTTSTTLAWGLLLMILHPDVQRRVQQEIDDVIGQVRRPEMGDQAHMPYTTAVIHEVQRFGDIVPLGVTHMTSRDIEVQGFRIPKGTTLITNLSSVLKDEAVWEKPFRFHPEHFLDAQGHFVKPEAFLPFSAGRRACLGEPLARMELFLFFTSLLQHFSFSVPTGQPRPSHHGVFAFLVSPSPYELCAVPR
Chain of Cytochrome P450 2C19 (Homo sapiens) (P33261 whole entry, looked up): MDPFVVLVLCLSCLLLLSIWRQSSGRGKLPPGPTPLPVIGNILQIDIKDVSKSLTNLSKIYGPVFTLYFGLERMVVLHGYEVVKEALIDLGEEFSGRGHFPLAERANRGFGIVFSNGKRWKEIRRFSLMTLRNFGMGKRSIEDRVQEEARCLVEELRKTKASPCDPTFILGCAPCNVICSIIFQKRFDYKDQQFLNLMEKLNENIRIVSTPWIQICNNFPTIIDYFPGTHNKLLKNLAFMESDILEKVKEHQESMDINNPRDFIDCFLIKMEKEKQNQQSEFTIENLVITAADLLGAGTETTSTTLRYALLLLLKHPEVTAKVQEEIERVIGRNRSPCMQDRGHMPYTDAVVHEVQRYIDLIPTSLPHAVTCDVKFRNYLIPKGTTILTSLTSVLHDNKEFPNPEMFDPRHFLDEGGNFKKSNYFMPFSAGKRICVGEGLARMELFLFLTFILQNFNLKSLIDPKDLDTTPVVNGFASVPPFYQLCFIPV
Chain of Cytochrome P450 2C9 (Homo sapiens) (P11712 whole entry, looked up): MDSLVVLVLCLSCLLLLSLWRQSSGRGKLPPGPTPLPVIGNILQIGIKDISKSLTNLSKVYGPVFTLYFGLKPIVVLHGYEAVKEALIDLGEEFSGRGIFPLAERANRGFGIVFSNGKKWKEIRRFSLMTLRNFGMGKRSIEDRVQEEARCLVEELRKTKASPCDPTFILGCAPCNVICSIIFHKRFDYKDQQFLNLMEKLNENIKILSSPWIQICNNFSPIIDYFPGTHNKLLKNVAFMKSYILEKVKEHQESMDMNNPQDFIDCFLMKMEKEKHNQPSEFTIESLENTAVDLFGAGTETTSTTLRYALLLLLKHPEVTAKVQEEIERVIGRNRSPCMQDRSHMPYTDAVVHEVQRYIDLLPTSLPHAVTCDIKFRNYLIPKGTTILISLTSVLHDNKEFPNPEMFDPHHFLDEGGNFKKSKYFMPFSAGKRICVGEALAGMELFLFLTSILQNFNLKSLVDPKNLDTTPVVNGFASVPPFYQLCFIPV

COc1c2ccoc2c(OC[C@@H](O)C(C)(C)OC)c2oc(=O)ccc12
Potency [1]: inactive | Potency [2]: inactive | Potency [3]: inactive

COc1cc2c(cc1OC)CN(CCc1ccc(NC(=O)c3cc(OC)c(OC)cc3NC(=O)c3cnc4ccccc4c3)cc1)CC2
Potency [1]: inactive | Potency [2]: 19.3 µM (active) | Potency [3]: inactive | Potency [4]: inactive

COc1cc(C(=O)O[C@@H]2CC(C)=CC[C@@]3(C)CC[C@](O)(C(C)C)[C@H]23)ccc1O
Potency [1]: inactive | Potency [2]: inactive | Potency [3]: inactive

CCCCCC[C@@H](O)C/C=C\CCCCCCCC(=O)O
Potency [1]: inactive | Potency [2]: inactive | Potency [3]: inactive | outcome [5]: inactive | Potency [6]: inactive | outcome [7]: inactive | Potency [4]: inactive | activity change, negative = inhibition [8]: -16.6%

Cc1ncc(C[n+]2csc(CCO)c2C)c(N)n1
Potency [1]: inactive | Potency [2]: inactive | Potency [3]: inactive | Potency [9]: inactive | outcome [5]: inactive | Potency [6]: inactive | outcome [7]: inactive

COc1ccc(-c2cc3c(C)nc(N)nc3n(C3CCC(OCCO)CC3)c2=O)cn1 (centres undefined)
Potency [1]: 0.153 µM (active) | Potency [2]: 0.0544 µM (active) | Potency [3]: 0.153 µM (active)

CC(=O)/C=C/C1C(C)=CCC(C)C1(C)C (centres undefined)
Potency [1]: inactive | Potency [2]: inactive | Potency [3]: inactive

O=C1c2ccccc2C(=O)N1Cc1ccccc1
Potency [1]: inactive | Potency [2]: inactive | Potency [3]: inactive

C=C[C@H]1CN2CC[C@@H]1C[C@@H]2[C@@H](O)c1ccnc2ccc(OC)cc12
outcome [10]: inactive | outcome [11]: inactive | Potency [1]: inactive | Potency [2]: inactive | Potency [12]: inactive

C=C1C2[C@H](OC(C)=O)[C@@H]3CC(=O)[C@]4(C)OC[C@@]3(C)[C@@]4(O)[C@@H](OC(C)=O)[C@H](OC(C)=O)[C@@]2(COC(=O)c2ccccc2)[C@@H](OC(C)=O)C[C@@H]1O (some centres undefined)
Potency [1]: inactive | Potency [2]: inactive | Potency [3]: inactive

CCN(CC)CCCCCCCCOC(=O)c1cc(OC)c(OC)c(OC)c1
outcome [11]: inactive | outcome [13]: inactive | Potency [1]: inactive | Potency [2]: inactive | Potency [12]: inactive

COc1cccc2c1cc([N+](=O)[O-])c1c(C(=O)O)cc3c(c12)OCO3
Potency [14]: 31.6 µM (active) | Potency [15]: > 46 µM (inactive) | Potency [16]: > 46 µM (inactive) | outcome [17]: inactive | Potency [18]: inactive | Potency [19]: inactive | Potency [20]: inactive | Potency [21]: inactive | Potency [22]: inactive | Potency [23]: inactive | outcome [24]: inactive | Potency [25]: inactive | Potency [1]: inactive | Potency [2]: inactive | Potency [3]: inactive | Potency [26]: inactive | Potency [27]: inactive

— PubChem BioAssay (NCATS)
